{"source": "PubChem BioAssay (Tox21)", "note": "Results filed as inconclusive are left out. Activity calls are given as the source filed them. Calls come from the whole dose curve; as a rule, active = well fitted activation curve with a large enough effect in the signal ratio in the repeat runs (not every such curve was filed as active); inconclusive = weak or mixed curves; inactive = flat fitted curve, though single readings scatter; the % refers to the signal ratio. % is set by controls: 0 for no effect and ±100 for the full control effect.", "data": [{"experiment": "qHTS assay to identify small molecule agonists of the hypoxia (HIF-1) signaling pathway (AID 1224846)", "conditions": "HRE-bla ME-180 cells, beta-lactamase ratio, 17 h; series mostly up to 76.8 µM; activation: at the top concentration", "from_the_text": "U.S. Tox21 Program National Center for Advancing Translational Sciences [NCATS] NIH Chemical Genomics Center [NCGC] U.S. Environmental Protection Agency [EPA] National Institutes of Environmental Health Sciences [NIEHS] National Toxicology Program [NTP] U.S. Food and Drug Administration [FDA] Tox21 Assay Overview: Hypoxia-inducible factor-1 (HIF-1) is the major hypoxia-regulated transcription factor that controls cellular responses to low oxygen concentration. HIF-1 is composed of two subunits: hypoxia responsive HIF-1-alpha and constitutively expressed HIF-1-beta, which is also known as aryl hydrocarbon receptor nuclear translocator. During hypoxic conditions, HIF-1-alpha heterodimerizes with HIF-1-beta and translocates into the nucleus where the HIF-1 complex binds to the hypoxia-response element (HRE) and activates expression of target genes such as VEGF (vascular endothelial growth factor). The HIF-1 pathway is essential to normal growth and development, and is involved in the pathophysiology of cancer, inflammation, and ischemia. Using a beta-lactamase reporter-gene under control of the hypoxia response element, a cell-based assay [CellSensor(TM) HRE-bla ME-180 from Life Technologies, Carlsbad, CA] was used to measure hypoxia-induced signaling. Tox21 10K library compounds were measured for their ability to induce the reporter gene activity.\nTox21 Assay Protocol Summary: HRE-bla ME-180 cells were dispensed at 2,000 cells per well in 6 uL of assay medium containing 0.5% dialyzed FBS into black wall/clear-bottom 1536-well plates using a Multidrop Combi (Thermo Scientific, Waltham, MA) dispenser. After the assay plates were incubated at 37C and 5% CO2 for 5 hrs, 23 nL of compounds dissolved in DMSO, positive controls or DMSO only was transferred to each well of the assay plate using a Pintool station (Kalypsys, San Diego, CA). The assay plates were incubated at 37C and 5% CO2 for 17 hrs. One uL of LiveBLAzerTM B/G FRET substrate (CCF4-AM) (Life Technologies) was added to each well using a Flying Reagent Dispenser (Aurora Discovery, San Diego, CA).", "values": [{"smiles": "CCCCS", "activation": "-0.092% (inactive)"}, {"smiles": "CC(=O)c1ccc(O)c(C(N)=O)c1", "activation": "-0.626% [at 35.5 µM] (inactive)"}, {"smiles": "c1coc(Cn2cccc2)c1", "activation": "-0.715% (inactive)"}, {"smiles": "CC/C=C/CCCCCCCCCCOC(C)=O", "activation": "-1% (inactive)"}, {"smiles": "COC(=O)c1c(C)cc(O)c(C)c1O", "activation": "-0.112% (inactive)"}, {"smiles": "CC(C)OCCO", "activation": "-1.09% (inactive)"}, {"smiles": "O=Cc1ccccc1S(=O)(=O)O", "activation": "0.0081% (inactive)"}, {"smiles": "CC(=O)Oc1ccc(C(C)=O)cc1", "activation": "-1.64% (inactive)"}, {"smiles": "c1cc2ccc3ccc4ccc5cccc6c(c1)c2c3c4c56", "activation": "6.16% [at 2.67 µM] (inactive)"}, {"smiles": "CC(=O)SCC(CC(=O)c1ccc(C)cc1)C(=O)O", "note": "(stereo not given)", "activation": "0.636% [at 35.5 µM] (inactive)"}, {"smiles": "Cc1ccc2ccccc2n1", "activation": "0.304% (inactive)"}, {"smiles": "CC(C)OC(=O)C(C(=O)OC(C)C)=C1SC=CS1", "activation": "4.78% [at 35.5 µM] (inactive)"}, {"smiles": "CCCCCCCOC(C)=O", "activation": "-0.649% (inactive)"}, {"smiles": "BrCCOc1ccccc1", "activation": "-0.656% (inactive)"}, {"smiles": "CCC(C)SSC(C)CC", "note": "(stereo not given)", "activation": "-0.922% (inactive)"}, {"smiles": "CC(C)=CCC/C(C)=C\\C#N", "activation": "0.0793% (inactive)"}, {"smiles": "C/C(=N\\O)c1ccc(OCC(=O)N2CCCCC2)cc1", "activation": "0.213% [at 35.5 µM] (inactive)"}, {"smiles": "CCCC(=O)CC", "activation": "-0.505% (inactive)"}, {"smiles": "CCOC(=O)CC(C(C)=O)C(C)=O", "activation": "-1.04% (inactive)"}, {"smiles": "COCCCOc1cc(C[C@@H](C[C@H](N)[C@@H](O)C[C@H](C(=O)NCC(C)(C)C(N)=O)C(C)C)C(C)C)ccc1OC", "activation": "0.322% [at 35.5 µM] (inactive)"}, {"smiles": "OCCC(F)(F)C(F)(F)C(F)(F)C(F)(F)C(F)(F)C(F)(F)F", "activation": "0.48% (inactive)"}, {"smiles": "Nc1cc(S(=O)(=O)O)ccc1O", "activation": "-0.597% (inactive)"}, {"smiles": "Cc1cccc(N)n1", "activation": "-0.728% (inactive)"}, {"smiles": "Cc1nnc(C(=O)NC(C)(C)c2nc(C(=O)NCc3ccc(F)cc3)c(O)c(=O)n2C)o1", "activation": "-1.37% [at 35.5 µM] (inactive)"}, {"smiles": "C/C=C(\\C)C=O", "activation": "-1.06% (inactive)"}, {"smiles": "NC(=O)CC[C@@H](N)C(=O)O", "activation": "-0.292% [at 35.5 µM] (inactive)"}, {"smiles": "C[C@@H]1CCC[C@H](C)N1CCCC(O)(c1ccccc1)c1ccccn1", "note": "(stereo not given in full)", "activation": "0.383% [at 35.5 µM] (inactive)"}, {"smiles": "Cc1ccc(NC(N)=O)cc1", "activation": "-1.49% (inactive)"}, {"smiles": "CCCC(C)C(O)CC", "note": "(stereo not given)", "activation": "0.353% (inactive)"}, {"smiles": "O=C1c2ccccc2C(=O)N1CO", "activation": "-1.55% (inactive)"}, {"smiles": "CN(C)c1ccncc1", "activation": "1.4% (inactive)"}, {"smiles": "O=c1[nH]c(=O)c2cn[nH]c2[nH]1", "activation": "-0.727% (inactive)"}, {"smiles": "CC/C=C\\CCOC(=O)c1ccccc1", "activation": "0.0229% (inactive)"}, {"smiles": "CCN(CC)CC", "activation": "-0.335% (inactive)"}, {"smiles": "N#CC1(N)CCCCC1", "activation": "-1.17% (inactive)"}, {"smiles": "O=C(c1ccccc1)c1cccc(O)c1", "activation": "0.444% (inactive)"}, {"smiles": "NNC(=O)CCCCC(=O)NN", "activation": "0.581% (inactive)"}, {"smiles": "CC(CN1CC(=O)NC(=O)C1)N1CC(=O)NC(=O)C1", "note": "(stereo not given)", "activation": "-0.855% (inactive)"}, {"smiles": "COc1ccccc1N1CCN(CC(O)COc2cc(OC)c(OC)c(OC)c2)CC1", "note": "(stereo not given)", "activation": "0.323% [at 35.5 µM] (inactive)"}, {"smiles": "C=CC(=O)OCC[N+](C)(C)C", "activation": "-0.739% (inactive)"}]}]}
